Laboratory results reported in PubChem BioAssay (NCATS).
Inconclusive results are not listed. Entries that show only a call come without a potency. A structure can be active in one record and inactive in another. The source made the active and inactive calls. Unless noted, the call rests on the fitted dose curve; in most records, active means well fitted curve in the direction sought with a large enough effect; inconclusive means small, poorly fitted or top-dose-only effect, or another doubt; inactive means no such curve, though single readings can be large; an effect the other way counts as inactive or inconclusive.

Columns and labels:
[1] = Cytometric Cell-Based qHTS for Inhibitors of the mTORC1 Signaling Pathway in MEF (Tsc2-/-, p53-/-) Cells (AID 2660);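 further: Tsc2 and p53 null MEFs carrying empty vector with compound for 24 h; percent of cells above a phospho-rpS6 to PI ratio cutoff in each well; series mostly up to about 38 µM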
Method in brief: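 Immunofluorescence qHTS of rpS6 Ser235/236 phosphorylation: MEFs (Tsc2-/-, p53-/-) treated 24 h, 37 C, in DMEM + 10% FBS. Alexa-488 signal normalized to PI count, referenced to rapamycin (7.5 nM) and DMSO; PI cell number recorded for viability.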

[2] = High Content Imaging Cell-Based qHTS for Inhibitors of the mTORC1 Signaling Pathway in MEF (Tsc2-/-, p53-/-) Cells (AID 2666);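 further: percent of cells scored positive for phospho-rpS6 Ser235/236 immunostaining by imaging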
Method in brief: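 Cells were plated, dosed with compound after 24 hrs, and incubated another 24 hrs at 37 degree Celsius. Fixed cells were immunostained for phospho-rpS6 Ser235/236 and counterstained, and the normalized signal was scored as % active cells against rapamycin and DMSO controls.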

[3] = High Content Imaging Cell-Based qHTS for Inhibitors of the mTORC1 Signaling Pathway in MEF Cells (AID 2667);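 further: Tsc2-/- p53-/- MEFs stably re-expressing wild-type Tsc2 exposed 24 h; series mostly up to about 38 µM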
Method in brief: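 Immunofluorescence for rpS6 phosphorylation in MEFs of Tsc2-/-, p53-/- background rescued with WT Tsc2. Compound exposure lasted 24 hrs. Inhibition was scored against rapamycin-treated control wells.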

[4] = Cytometry Cell-Based qHTS for Inhibitors of the mTORC1 Signaling Pathway in MEF cells (AID 2668);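 further: Tsc2-/- p53-/- mouse embryonic fibroblasts stably re-expressing wild-type Tsc2; percent cells positive for phospho-rpS6 Ser235/236 relative to propidium iodide stain; series mostly up to about 38 µM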
Method in brief: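 Tsc2-/-, p53-/- MEFs re-expressing WT Tsc2; cpd 24 hrs, 37 degree Celsius; PFA fix, Alexa-488 p-rpS6 (Ser235/236) Ab 2 hrs RT, PI counterstain; Acumen 488nm scan; p-S6/PI ratio → % positive cells; PI count = viability.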

[5] = Validation screen for small molecules that induce DNA re-replication in MCF 10A normal breast cells (AID 463097); further: nearly all actives have a fitted effect of over 60% in size
Method in brief: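 Image-based qHTS: normal breast cells are incubated with compound for 48 hr, stained with Hoechst, and scanned for total nuclear fluorescence. Compounds raising the fraction of nuclei with elevated DNA content count as re-replication inducers.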

[6] = target: DNA polymerase III PolC-type (Bacillus subtilis (strain 168)) (UniProt P13267); experiment: qHTS Validation Assay for the Inhibitors of DNA Replication in Gram-Positive Bacteria (AID 485295);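 further: reconstituted holoenzyme with PolC plus beta clamp SSB and primase; PicoGreen fluorescence of double-stranded DNA made on primed circular M13 template; series mostly up to about 57 µM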
DNA polymerase III PolC-type (Bacillus subtilis (strain 168)), sequence (P13267 whole entry, looked up): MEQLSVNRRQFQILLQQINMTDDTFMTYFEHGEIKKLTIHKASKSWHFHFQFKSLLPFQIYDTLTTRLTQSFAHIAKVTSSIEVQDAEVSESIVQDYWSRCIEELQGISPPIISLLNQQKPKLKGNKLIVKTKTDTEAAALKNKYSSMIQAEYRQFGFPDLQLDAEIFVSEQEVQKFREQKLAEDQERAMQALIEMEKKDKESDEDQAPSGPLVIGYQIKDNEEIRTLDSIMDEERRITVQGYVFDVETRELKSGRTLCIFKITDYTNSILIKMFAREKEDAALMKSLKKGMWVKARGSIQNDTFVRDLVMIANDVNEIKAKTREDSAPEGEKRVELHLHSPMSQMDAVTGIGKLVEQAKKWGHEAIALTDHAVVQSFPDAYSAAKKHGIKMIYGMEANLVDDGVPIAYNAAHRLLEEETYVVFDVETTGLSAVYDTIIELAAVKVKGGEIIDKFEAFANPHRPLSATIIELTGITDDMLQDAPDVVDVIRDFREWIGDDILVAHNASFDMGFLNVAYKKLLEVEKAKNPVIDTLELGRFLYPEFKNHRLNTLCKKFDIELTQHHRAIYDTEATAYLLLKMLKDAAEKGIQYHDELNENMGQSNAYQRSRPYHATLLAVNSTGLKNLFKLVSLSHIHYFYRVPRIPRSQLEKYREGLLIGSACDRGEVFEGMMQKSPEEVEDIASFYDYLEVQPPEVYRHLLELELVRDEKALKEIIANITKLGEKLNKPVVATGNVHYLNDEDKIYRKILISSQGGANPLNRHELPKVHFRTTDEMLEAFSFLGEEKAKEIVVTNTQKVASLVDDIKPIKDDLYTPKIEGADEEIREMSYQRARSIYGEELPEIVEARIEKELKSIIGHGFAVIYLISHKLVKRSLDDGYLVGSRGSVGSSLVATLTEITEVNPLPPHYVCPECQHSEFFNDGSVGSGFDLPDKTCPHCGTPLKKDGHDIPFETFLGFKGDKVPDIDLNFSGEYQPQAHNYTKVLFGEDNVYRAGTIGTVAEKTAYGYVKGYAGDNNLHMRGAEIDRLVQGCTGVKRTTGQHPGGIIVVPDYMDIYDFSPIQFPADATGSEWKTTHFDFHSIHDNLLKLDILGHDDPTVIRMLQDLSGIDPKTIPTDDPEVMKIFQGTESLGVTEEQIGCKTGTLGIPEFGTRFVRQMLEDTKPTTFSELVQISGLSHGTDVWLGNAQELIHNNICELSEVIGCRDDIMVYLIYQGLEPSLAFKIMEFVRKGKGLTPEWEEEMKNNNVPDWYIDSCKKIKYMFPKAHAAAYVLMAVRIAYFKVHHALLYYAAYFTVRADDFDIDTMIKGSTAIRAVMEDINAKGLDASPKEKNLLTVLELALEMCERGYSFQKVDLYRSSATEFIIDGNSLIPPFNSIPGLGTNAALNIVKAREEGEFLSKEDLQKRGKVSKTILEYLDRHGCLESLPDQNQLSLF
Method in brief: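 First, compound is mixed with the reconstituted replication complex and held at room temperature. Next, circular single-stranded M13Gori with nucleotides starts synthesis. Finally, PicoGreen in EDTA halts the reaction and stains double-stranded product for fluorescence reading.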

[7] = target: Tumor susceptibility gene 101 protein (Homo sapiens) (UniProt Q99816); experiment: qHTS Validation Assay for Iinhibitors of HIV-1 Budding by Blocking the Interaction of PTAP/TSG101 (AID 485342; calls by dose curve)
Tumor susceptibility gene 101 protein (Homo sapiens), sequence (Q99816 whole entry, looked up, the tested form may be a part): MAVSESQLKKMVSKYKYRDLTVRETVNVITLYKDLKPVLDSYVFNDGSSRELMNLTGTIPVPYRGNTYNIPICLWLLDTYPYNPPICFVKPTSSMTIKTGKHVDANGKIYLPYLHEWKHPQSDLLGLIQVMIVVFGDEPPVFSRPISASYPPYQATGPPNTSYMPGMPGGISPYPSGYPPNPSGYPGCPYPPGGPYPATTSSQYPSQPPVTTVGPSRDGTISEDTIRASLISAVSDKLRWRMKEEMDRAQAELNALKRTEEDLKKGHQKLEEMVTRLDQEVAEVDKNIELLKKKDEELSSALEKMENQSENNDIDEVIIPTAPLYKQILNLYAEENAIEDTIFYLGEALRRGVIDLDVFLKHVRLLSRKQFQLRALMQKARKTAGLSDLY
Method in brief: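 Binding of a FITC-tagged PTAP-motif peptide (50 nM) to the Tsg101 binding domain (10 uM) is monitored by fluorescence polarization. Compounds are pin-delivered before peptide addition, and incubation runs 20 min at room temperature.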

[8] = qHTS Validation Assay to Find Inhibitors of Chronic Active B-Cell Receptor Signaling (AID 485345; active means well fitted curve in the direction sought with a large enough effect in the main read-out, with a control signal flat, not every such curve was filed as active)
Method in brief: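 Read-out: ratio of filter-corrected green (IkappaBalpha fusion) to red (native) luciferase signal in doxycycline-induced TMD8 cells after 4 h at 37C. Titration spanned 46 uM–3 nM; Data were normalised to basal cells and 10 uM MG-132 wells.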

[9] = target: ATP-dependent 6-phosphofructokinase (Trypanosoma brucei brucei) (UniProt O15648); experiment: qHTS Validation Assay to Find Inhibitors of T. brucei phosphofructokinase (AID 485368)
ATP-dependent 6-phosphofructokinase (Trypanosoma brucei brucei), sequence (O15648 whole entry, looked up): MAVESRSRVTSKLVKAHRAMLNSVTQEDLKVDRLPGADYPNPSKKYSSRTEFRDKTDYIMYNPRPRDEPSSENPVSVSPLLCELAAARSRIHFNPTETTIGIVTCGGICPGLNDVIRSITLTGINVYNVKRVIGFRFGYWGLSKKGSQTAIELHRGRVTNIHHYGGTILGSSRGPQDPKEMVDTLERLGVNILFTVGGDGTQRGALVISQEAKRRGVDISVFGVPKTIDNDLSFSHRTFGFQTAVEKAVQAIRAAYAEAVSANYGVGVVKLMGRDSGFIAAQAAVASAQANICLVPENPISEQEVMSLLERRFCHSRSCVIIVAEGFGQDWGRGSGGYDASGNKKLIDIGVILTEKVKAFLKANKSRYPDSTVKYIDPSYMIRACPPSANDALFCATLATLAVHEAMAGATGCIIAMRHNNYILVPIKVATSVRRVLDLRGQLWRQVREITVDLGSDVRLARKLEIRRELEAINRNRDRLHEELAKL
Method in brief: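 Steps: substrate mix (0.5 mM F6P, 0.1 mM ATP, MgCl2, TEA pH 8.0); compound; 1.25 nM T. brucei PFK; 45 min RT; ATP depletion 10 min; ADP-to-ATP detection 10 min; luminescence read; curve fitting and classification.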

[10] = Quantitative high throughput screen for delayed death inhibitors of the malarial parasite plastid, 96 hour incubation (AID 488745); further: nearly all actives have a fitted effect of over 70% in size; further: potency means the concentration at half of the fitted maximal effect
Method in brief: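 P. falciparum carrying an integrated firefly luciferase reporter, grown in erythrocytes (2% hematocrit, 0.1% parasitemia final) in RPMI 1640/0.5% Albumax, was exposed to compound for 96 h (two generations) at 37 C, 5% CO2. Luminescence decrease indicated growth inhibition.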

[11] = target: Thioredoxin reductase 1, cytoplasmic (Rattus norvegicus) (UniProt O89049); experiment: qHTS Assay for Substrates of Mammalian Selenoprotein Thioredoxin Reductase 1 (TrxR1) (AID 488772);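 further: NADPH fluorescence in the first read after selenite addition and not the 8 min delta; series mostly up to about 57 µM; a drop in NADPH fluorescence below the no-compound background marks a TrxR1 substrate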
Thioredoxin reductase 1, cytoplasmic (Rattus norvegicus), sequence (O89049 whole entry, looked up): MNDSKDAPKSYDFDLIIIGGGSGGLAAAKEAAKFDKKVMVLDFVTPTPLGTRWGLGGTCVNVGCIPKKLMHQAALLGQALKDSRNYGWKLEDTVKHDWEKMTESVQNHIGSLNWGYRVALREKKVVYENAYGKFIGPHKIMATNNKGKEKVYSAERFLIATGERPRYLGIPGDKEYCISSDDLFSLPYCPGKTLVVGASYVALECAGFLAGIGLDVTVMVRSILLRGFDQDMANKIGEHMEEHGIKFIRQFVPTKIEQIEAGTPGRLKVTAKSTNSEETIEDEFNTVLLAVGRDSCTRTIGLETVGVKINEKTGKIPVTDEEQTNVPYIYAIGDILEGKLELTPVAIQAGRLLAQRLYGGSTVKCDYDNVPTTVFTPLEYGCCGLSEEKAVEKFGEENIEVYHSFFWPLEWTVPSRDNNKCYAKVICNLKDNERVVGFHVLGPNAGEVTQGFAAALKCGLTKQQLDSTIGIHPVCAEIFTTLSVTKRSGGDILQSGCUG
Method in brief: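 Quantitative HTS in Tris-HCl buffer at pH 7.5 with EDTA and Tween-20, using rat TrxR1, 400 uM NADPH and 400 uM selenite (final). A fall in initial NADPH fluorescence relative to background marked substrate behaviour.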

[12] = target: Thioredoxin reductase 1, cytoplasmic (Rattus norvegicus) (UniProt O89049); experiment: qHTS Assay for Inhibitors of Mammalian Selenoprotein Thioredoxin Reductase 1 (TrxR1) (AID 488773); details: Potency: inhibition; further: nearly all actives have a fitted effect of over 40% in size; further: potency means the concentration at half of the fitted maximal effect
Method in brief: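 Steps: enzyme (90 nM) plus NADPH (400 uM final), 5 min at ~22 deg C; compound added, 15 min; selenite (400 uM final) added; fluorescence followed for 8 min. Concentration-response curves derived from the normalized delta values.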

[13] = target: Flap endonuclease 1 (Homo sapiens) (UniProt P39748); experiment: qHTS Validation Assay for the Inhibitors of Human Flap endonuclease 1 (FEN1) (AID 488816)
Flap endonuclease 1 (Homo sapiens), sequence (P39748 whole entry, looked up): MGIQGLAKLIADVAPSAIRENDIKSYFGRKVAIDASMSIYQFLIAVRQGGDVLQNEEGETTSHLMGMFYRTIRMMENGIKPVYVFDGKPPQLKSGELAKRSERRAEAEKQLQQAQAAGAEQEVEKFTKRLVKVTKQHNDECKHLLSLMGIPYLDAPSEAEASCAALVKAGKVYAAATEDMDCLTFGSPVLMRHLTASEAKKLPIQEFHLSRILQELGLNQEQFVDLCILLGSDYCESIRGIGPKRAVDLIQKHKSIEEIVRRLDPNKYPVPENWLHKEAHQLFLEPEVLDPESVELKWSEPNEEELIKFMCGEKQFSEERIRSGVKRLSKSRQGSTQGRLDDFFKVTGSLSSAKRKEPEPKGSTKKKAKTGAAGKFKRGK
Method in brief: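 Readings taken at 0 and 15 min after starting the reaction with 50 nM (final) substrate supplied the signal. Compounds had first sat with 10 nM FEN1 reagent for 15 min at room temperature. Values come from Hill-equation concentration-response fits.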

[14] = target: M-phase phosphoprotein 8 (Homo sapiens) (UniProt Q99549); experiment: qHTS Validation Assay for Inhibitors for MPP8 Chromodomain Interactions with Methylated Histone Tails (AID 488949); further: nearly all actives have a fitted effect of over 55% in size; further: potency means the concentration at half of the fitted maximal effect
Method in brief: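 50 nM MPP8 + 50 nM b-H3K9me3 peptide, PBS pH 7.4/0.01% Tween-20, 30 min RT; + cpd 30 min RT; + AlphaScreen donor/Ni-chelate acceptor beads 10 ug/mL final, 30 min dark; luminescence read.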

[15] = target: Methanococcus maripaludis chaperonin (MmCpn) (UniProt Q6LX38); experiment: High-Throughput Screening for Modulators of Cytosolic Chaperonin Activity: MmCpn Primary Screen (AID 488978);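 further: 50 nM MmCpn enzyme hydrolysing 30 µM ATP at 37 °C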
Methanococcus maripaludis chaperonin (MmCpn), sequence (Q6LX38 1-543): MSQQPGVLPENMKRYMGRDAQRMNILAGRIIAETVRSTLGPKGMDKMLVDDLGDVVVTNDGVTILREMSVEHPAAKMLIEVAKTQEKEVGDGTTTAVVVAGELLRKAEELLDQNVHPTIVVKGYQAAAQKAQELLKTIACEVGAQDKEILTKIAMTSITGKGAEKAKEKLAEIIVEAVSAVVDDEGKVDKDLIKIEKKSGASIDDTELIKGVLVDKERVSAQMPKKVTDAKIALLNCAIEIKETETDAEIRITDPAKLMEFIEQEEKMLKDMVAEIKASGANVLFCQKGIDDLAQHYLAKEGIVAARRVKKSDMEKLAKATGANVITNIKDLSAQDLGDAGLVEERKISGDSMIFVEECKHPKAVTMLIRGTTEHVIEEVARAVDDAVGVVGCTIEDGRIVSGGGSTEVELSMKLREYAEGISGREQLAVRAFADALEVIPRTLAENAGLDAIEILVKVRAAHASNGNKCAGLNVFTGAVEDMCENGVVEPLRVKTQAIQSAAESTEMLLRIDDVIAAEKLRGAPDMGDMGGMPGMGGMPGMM
Method in brief: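 Steps: chaperonin 50 nM final; add compound, 5 min RT; start with ATP, 30 uM final; hold 10 min at 37C; add ADP Transcreener HTRF reagent, 5 min; read ex 320, em 590 and 665 nm.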

[16] = target: Ubiquitin carboxyl-terminal hydrolase 2 (Homo sapiens) (UniProt O75604); experiment: qHTS Validation Assay for Inhibitors of Ubiquitin-specific Protease USP2a Using CHOP2 as the Reporter (AID 463106)
Ubiquitin carboxyl-terminal hydrolase 2 (Homo sapiens), sequence (O75604 whole entry, looked up): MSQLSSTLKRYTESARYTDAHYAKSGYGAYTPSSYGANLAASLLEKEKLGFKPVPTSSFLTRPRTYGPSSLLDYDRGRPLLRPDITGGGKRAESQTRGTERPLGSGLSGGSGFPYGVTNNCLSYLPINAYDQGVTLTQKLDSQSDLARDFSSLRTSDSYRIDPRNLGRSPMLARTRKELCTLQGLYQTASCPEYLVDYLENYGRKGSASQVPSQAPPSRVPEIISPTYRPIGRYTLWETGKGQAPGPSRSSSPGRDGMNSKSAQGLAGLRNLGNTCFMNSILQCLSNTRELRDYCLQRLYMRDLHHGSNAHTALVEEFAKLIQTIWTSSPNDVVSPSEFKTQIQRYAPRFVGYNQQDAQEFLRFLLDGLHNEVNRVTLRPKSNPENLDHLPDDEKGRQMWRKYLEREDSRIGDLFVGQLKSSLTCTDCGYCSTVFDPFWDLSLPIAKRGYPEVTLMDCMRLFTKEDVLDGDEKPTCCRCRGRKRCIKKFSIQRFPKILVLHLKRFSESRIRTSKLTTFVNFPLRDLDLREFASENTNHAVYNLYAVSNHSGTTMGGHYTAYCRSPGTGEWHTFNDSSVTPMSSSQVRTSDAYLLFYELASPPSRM
Method in brief: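 10nM USP2 core + cpd, 30min RT; add 25nM Ub-CHOP2/25nM substrate; 60min RT; FI 485/531nm. Buffer Tris pH 8.0, CaCl2, BME, CHAPS. Norm. to NEM = 100% inhibition; time-zero read flags fluorescent artifacts.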

[17] = target: Beta-2 adrenergic receptor (Homo sapiens) (UniProt P07550); experiment: qHTS validation assay of beta-arrestin-biased ligands of beta2-adrenergic receptor (AID 485366)
Beta-2 adrenergic receptor (Homo sapiens), sequence (P07550 whole entry, looked up): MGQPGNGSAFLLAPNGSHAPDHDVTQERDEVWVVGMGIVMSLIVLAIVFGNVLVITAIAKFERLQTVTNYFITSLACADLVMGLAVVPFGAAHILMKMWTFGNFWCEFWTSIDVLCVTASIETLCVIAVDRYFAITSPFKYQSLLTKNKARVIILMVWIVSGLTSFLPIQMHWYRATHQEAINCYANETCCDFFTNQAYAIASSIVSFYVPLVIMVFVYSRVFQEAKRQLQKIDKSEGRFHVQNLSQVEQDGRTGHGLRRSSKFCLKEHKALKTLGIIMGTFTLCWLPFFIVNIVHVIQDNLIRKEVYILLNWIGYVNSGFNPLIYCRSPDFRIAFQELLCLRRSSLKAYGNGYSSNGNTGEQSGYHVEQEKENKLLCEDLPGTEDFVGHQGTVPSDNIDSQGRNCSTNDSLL
Method in brief: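 Arrestin-recruitment (Tango) reporter: ligand-bound beta2-AR recruits beta-arrestin, releasing tTA, which upregulates luciferase. Titrations of up to 46 microM incubated 18 hr at 37 degrees C before luminescent readout.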

[18] = Quantitative high throughput screen for delayed death inhibitors of the malarial parasite plastid, 48 hour incubation (AID 488752); further: nearly all actives have a fitted effect of over 65% in size
Method in brief: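 Erythrocytes infected with P. falciparum carrying an integrated firefly luciferase reporter (2% hematocrit, 0.1% parasitemia final) were exposed to compounds in RPMI 1640/0.5% Albumax for 48 h at 37 C, 5% CO2. Growth inhibition was scored as reduced luminescence.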

[19] = target: Chromobox protein homolog 1 (Homo sapiens) (UniProt P83916); experiment: qHTS Validation Assay for Inhibitors of HP1-beta Chromodomain Interactions with Methylated Histone Tails (AID 488953);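 further: loss of AlphaScreen luminescence from HP1-beta binding biotinylated H3K9me3 peptide; series mostly up to about 110 µM; nearly all actives have a fitted effect of over 50% in size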
Chromobox protein homolog 1 (Homo sapiens), sequence (P83916 whole entry, looked up): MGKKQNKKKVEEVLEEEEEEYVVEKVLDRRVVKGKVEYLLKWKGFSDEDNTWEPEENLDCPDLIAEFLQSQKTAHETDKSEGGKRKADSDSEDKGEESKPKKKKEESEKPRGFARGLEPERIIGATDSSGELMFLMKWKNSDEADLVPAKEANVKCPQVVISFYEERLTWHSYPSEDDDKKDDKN
Method in brief: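 HP1-beta (50 nM) was preincubated 30 min at room temperature with biotinylated H3(1-18)K9me3 peptide (50 nM) in PBS pH 7.4, 0.01% Tween-20, then with compounds 30 min. AlphaScreen signal was read after streptavidin donor/nickel chelate acceptor beads (10 ug/mL final).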

| Structure (SMILES) | outcome [1] | Potency [2] | Potency [3] | Potency [4] | Potency [5] | Potency [6] | outcome [7] | outcome [8] | Potency [9] | Potency [10] | outcome [11] | Potency [12] | Potency [13] | Potency [14] | outcome [15] | Potency [16] | outcome [17] | Potency [18] | Potency [19] |
| --- | --- | --- | --- | --- | --- | --- | --- | --- | --- | --- | --- | --- | --- | --- | --- | --- | --- | --- | --- |
| COc1ccc2c(c1)c(CC(=O)O)c(C)n2Cc1ccc(Cl)cc1 | inactive | inactive | inactive | inactive | inactive | inactive | inactive | inactive | inactive | 10.4 µM (active) | inactive | inactive | inactive | inactive | inactive |  |  |  |  |
| NC1(C(=O)O)CCc2cc(C(=O)O)ccc21 (stereo unspecified) | inactive | inactive | inactive | inactive | inactive |  | inactive | inactive |  | inactive | inactive | 16.8 µM (active) | inactive | inactive | inactive | inactive | inactive | inactive | inactive |
| C=CCn1c(=O)c2c(nc(-c3ccc(S(=O)(=O)O)cc3)n2C)n(C)c1=O | inactive | inactive | inactive | inactive | inactive |  | inactive | inactive |  | inactive | inactive | inactive |  | inactive | inactive | inactive | inactive | inactive |  |
| N#C/C(=C\c1ccc(O)c(O)c1)C(=O)NCCCNC(=O)/C(C#N)=C/c1ccc(O)c(O)c1 | inactive | inactive | inactive | inactive | inactive |  | inactive |  |  |  |  |  |  |  | inactive | inactive |  |  |  |
| C=C(C)C1CC=C(C(=O)O)CC1 (stereo unspecified) | inactive | inactive | inactive | inactive | inactive | inactive | inactive | inactive | inactive | inactive | inactive | inactive |  | inactive | inactive |  | inactive | inactive | inactive |
| C[C@@H](NCCc1ccc(O)cc1)[C@@H](O)c1ccc(O)cc1 | inactive | inactive | inactive | inactive | inactive | inactive | inactive | inactive | inactive |  | inactive | inactive | inactive | inactive | inactive |  | inactive | inactive | inactive |
| COc1ccccc1N1CCN(CCN(C(=O)c2ccc(F)cc2)c2ccccn2)CC1 | inactive | inactive | inactive | inactive | inactive |  | inactive | inactive | inactive | inactive | inactive | inactive |  | inactive | inactive | inactive | inactive |  |  |
| CCCCCC[C@@H]([C@@H](C)O)n1cnc2c(N)ncnc21 | inactive | inactive | inactive | inactive | inactive |  | inactive | inactive | inactive |  | inactive |  |  |  | inactive | inactive | inactive |  |  |
| Nc1ccc(CCNc2ncnc3c2ncn3C2OC(CO)C(O)C2O)cc1 (stereo unspecified) | inactive | inactive | inactive | inactive | inactive |  | inactive |  | inactive |  | inactive | inactive | inactive | inactive | inactive | inactive | inactive | inactive | inactive |
| COc1cc2c(CCNC(C)=O)c[nH]c2cc1O | inactive | inactive | inactive | inactive | inactive | inactive | inactive | inactive | inactive |  | inactive | inactive |  | inactive | inactive |  | inactive | inactive | inactive |
| O=C(O)c1cccnc1C(=O)O | inactive | inactive | inactive | inactive | inactive | inactive |  |  | inactive |  | inactive | inactive | inactive |  | inactive | inactive |  | inactive |  |
| O=C(O)Cc1ccc(O)c(O)c1 | inactive | inactive | inactive | inactive | inactive |  | inactive | inactive |  | inactive | inactive |  |  | inactive | inactive | inactive | inactive |  | inactive |
| N[C@H](C(=O)O)[C@H](O)C(=O)O | inactive | inactive | inactive | inactive | inactive |  | inactive | inactive | inactive | inactive | inactive | inactive | inactive | inactive | inactive | inactive |  | inactive | inactive |
| C[C@H](O)C(=O)C1=Nc2c(nc(N)[nH]c2=O)NC1 | inactive | inactive | inactive | inactive | inactive | inactive | inactive | inactive |  | inactive |  | inactive |  | inactive | inactive |  | inactive | inactive | inactive |
| NC1C=CC=C(C(=O)O)C1 (stereo unspecified) | inactive | inactive | inactive | inactive | inactive |  |  | inactive | inactive | inactive | inactive | inactive | inactive |  | inactive | inactive | inactive | inactive | inactive |
| CO/N=C(\C(=O)N[C@@H]1C(=O)N2C(C(=O)O)=C(CSc3nc(=O)c(O)nn3C)CSC12)c1csc(N)n1 (stereo partly specified) | inactive | inactive | inactive | inactive | inactive | inactive | inactive | inactive |  |  | inactive |  | inactive | 44.7 µM (active) and inactive | inactive |  | inactive | inactive |  |
| Nc1nc2c(nc(Br)n2C2OC3COP(=O)(O)O[C@@H]3C2O)c(=O)[nH]1 (stereo partly specified) | inactive | inactive | inactive | inactive |  | inactive | inactive | inactive |  |  | inactive | inactive |  | inactive | inactive | inactive | inactive |  | inactive |
